# From PubChem BioAssay
# CHX counter = counter-screen hit for Shiga toxin inhibitors, cycloheximide; cell reporter, cycloheximide protein synthesis inhibition counterscreen; max response, %; 300,000 compounds, 12% hits; AID 2314; in the data active means max response mostly above about 13%, no sharp cut-off; inactive means mostly below about 14%; further: read at 38.3 µM for the half of the compounds with a filed dose; 0% is about no effect
# Tb PYK inh = inhibitors of Trypanosoma brucei pyruvate kinase | Q57TT1 | TbPYK enzyme, Kinase-Glo Plus ATP luminescence, 45 min | Potency, µM (doses to about 76.8 µM), for inactives: at the highest dose activity, negative = inhibition, actives largely listed as inhibitors | 410,000 compounds, 0.12% hits | AID 624173; further: potency means the concentration at half of the fitted maximal effect; on the % scale 0 is the no-effect control and ±100 the full control effect; nearly all actives have a fitted effect of over 50% in size
#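 TbPYK + substrate in 50 mM TEA pH 7.2, 100 mM KCl, 10 mM MgCl2, 0.05% BSA, 0.01% Tween-20; cpd pinned; ADP 130 uM final; 45 min RT; Kinase-Glo Plus 10 min; luminescence endpoint.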
# Shiga toxin inh = inhibitors of Shiga toxin in Vero cells; Vero cells, Shiga toxin protein synthesis inhibition reporter; inhibition, % at 38.7 µM; 290,000 compounds, 9.2% hits; AID 2315; in the data active means inhibition mostly above about 28%, no sharp cut-off; inactive means mostly below about 43%; further: 0% is about no effect
# SARS PLpro yeast = inhibitors of SARS-CoV papain-like protease in yeast. S. cerevisiae expressing SARS-CoV PLpro, growth rescue. Potency, µM (top dose mostly 32.9 µM), for inactives: at the highest dose activity, positive = growth rescue, most hits filed as activators. 330,000 compounds, 0.19% hits; calls by dose curve; further: potency means the concentration at half of the fitted maximal effect; 0% is about no effect; nearly all actives have a fitted effect of over 55% in size
# NS1 inh = influenza NS1 inhibition; Potency, µM (doses to about 46.1 µM), for inactives: at the top dose activity, positive = more growth; 270,000 compounds, 0.4% hits; calls by dose curve; further: potency means the concentration at half of the fitted maximal effect; actives are rising curves; nearly all actives have a fitted effect of over 50% in size
#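 Growth recovery, yeast-based: influenza A NS1 expressed in S. cerevisiae causes slow growth, and suppressors are detected by OD600. The parent strain without NS1 is used as positive control.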
# LmPK inh = LmPK (Leishmania mexicana) enzyme inhibition; Q27686; purified LmPK, Kinase-Glo ATP luminescence, 1 h; Potency, µM (top dose mostly 57.5 µM), for the others: at the top dose activity change, negative = inhibition, most hits filed as inhibitors; 290,000 compounds, 0.37% hits; further: potency means the concentration at half of the fitted maximal effect; on the % scale 0 is the no-effect control and ±100 the full control effect
# Target sequence (Q27686 whole entry, looked up): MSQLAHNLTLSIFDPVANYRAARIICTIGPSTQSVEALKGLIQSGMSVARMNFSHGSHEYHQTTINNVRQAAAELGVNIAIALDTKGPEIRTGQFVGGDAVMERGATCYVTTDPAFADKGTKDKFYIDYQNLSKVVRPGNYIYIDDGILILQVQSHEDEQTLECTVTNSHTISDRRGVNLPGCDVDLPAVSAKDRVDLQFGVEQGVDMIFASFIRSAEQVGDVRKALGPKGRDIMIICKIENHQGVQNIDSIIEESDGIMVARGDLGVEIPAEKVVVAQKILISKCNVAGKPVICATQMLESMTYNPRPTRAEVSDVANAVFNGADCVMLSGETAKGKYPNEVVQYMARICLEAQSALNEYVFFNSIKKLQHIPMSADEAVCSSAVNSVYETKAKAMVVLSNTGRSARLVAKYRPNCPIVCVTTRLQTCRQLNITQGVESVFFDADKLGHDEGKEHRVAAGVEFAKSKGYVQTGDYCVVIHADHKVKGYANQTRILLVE
#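 Purified LmPK (0.1 nM) with 0.5 mM PEP and 0.1 mM ADP in imidazole buffer pH 7.2 with MgCl2/KCl, 1 h at room temperature. ATP formed was read by luciferase luminescence and normalized to no-enzyme and uninhibited controls.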
# * marks the source's active call; other numbers are inactive results; ? = inconclusive; . = not tested or not shown. The entries come from a sample that favours hits as a whole. Unless noted, the call rests on the fitted dose curve; in most records, active means well fitted curve in the direction sought with a large enough effect; inconclusive means small, poorly fitted or top-dose-only effect, or another doubt; inactive means no such curve, though single readings can be large; an effect the other way counts as inactive or inconclusive.
SMILES,CHX counter,Tb PYK inh,Shiga toxin inh,SARS PLpro yeast,NS1 inh,LmPK inh
c1ccc(-c2nc3cc4ccccc4cc3[nH]2)nc1,1.4,-19.1%,7.1,-28.0%,-1.6%,15.8µM*
Oc1cccc(/C=N/Nc2nn3cnnc3c3ccccc23)c1,-1.6,2.4%,24.4,-3.3%,-3.1%,14.1µM*
O=C(CSc1ccccc1F)NC(=O)NCc1ccco1,4.1,1.1%,-3.3,-0.3%,1.7%,8.9%
O=C(Cn1c(=O)nc(-c2ccccc2F)c2cc(Cl)ccc21)NCCCc1ccccc1,.,-8.9%,.,.,.,.
CCCCNC(=S)Nc1ccc(-c2nc3ccc(C)cc3s2)cc1,65.4*,-18.7%,50.8*,28.0%,12.0%,-1.7%
O=C(NCc1ccc2c(c1)OCO2)c1nc(S(=O)(=O)Cc2ccccc2F)ncc1Cl,25.7*,0.3%,25.9,14.2%,-1.8%,-2.6%
NC(N)=Nc1nc(C2COc3ccccc3O2)cs1 (configuration not stated),37.2*,-1.1%,75.0*,-2.3%,-3.5%,-3.2%
CC(C)C[C@H](NC(=O)[C@H](Cc1ccccc1)C[C@@H](O)[C@H](Cc1ccccc1)NC(=O)OC(C)(C)C)C(=O)N[C@@H](Cc1ccccc1)C(N)=O,5.4,.,-12.7,.,.,.
Cc1cccc(SCC(=O)Nc2ccc3c(c2)OCCO3)c1,38.6*,0.0%,101.9*,1.1%,-46.1%,-6.9%
Cc1ccc(NC(=O)Cn2c(=O)n(Cc3nc(C)no3)c(=O)c3cc4c(cc32)OCO4)c(Cl)c1,.,4.1%,.,.,.,.
Cc1cccc(S(=O)(=O)Nc2cccc(-c3cn4ccsc4n3)c2)c1,8.0,-2.0%,5.1,3.1%,10.2%,1.7%
O=C(Nc1ccc(N2CCCC2)c(Cl)c1)c1ccc(Br)o1,40.6*,-0.5%,39.7,-0.5%,4.8%,-18.4%
O=C(Nn1cnc2ccccc2c1=O)c1ccc([N+](=O)[O-])cc1,-0.8,0.7%,-5.9,-0.7%,.,-6.6%
CCOC(=O)C1CC(=NO)c2ccc(OC)c(OC)c2C1 (configuration not stated),.,-8.4%,.,.,.,.
Cc1cc(=O)n2[nH]c(-c3ccccc3)cc2n1,19.7,-2.1%,65.7*,.,-8.3%,-1.3%
O=C1Nc2ccccc2S/C1=C/NCc1ccccc1Cl,12.9,-15.8%,39.4,-4.2%,.,-0.4%
O=C(c1nc(-c2ccc(Cl)cc2)n2c1CCCCC2)N1CCN(c2ccccc2F)CC1,.,2.4%,.,.,.,.
COCCNC(=O)CSc1ccc(C)cc1,-3.0,0.5%,5.0,-0.1%,-11.0%,-2.4%
O=C(Nc1ccc(Cc2ccncc2)cc1)c1cccs1,33.4*,2.1%,69.1*,-1.5%,.,-1.9%
O=C(Nc1ccc2c(c1)CCC2)c1cnc(Cl)c(Cl)c1,67.3*,-2.6%,103.3*,-14.8%,.,-6.1%
CC(C)(C)c1ccc(OCc2nc(-c3ccccn3)no2)c(Br)c1,84.5*,-4.6%,95.9*,.,-64.3%,2.1%
Cc1ccc(-n2ncc(C(=O)NC3CCCCC3)c2C2CCN(C(=O)OC(C)(C)C)CC2)cc1,.,2.1%,.,.,.,.
CC(C)(C)OC(=O)N1CCC(C(=O)Nc2ccc(C(=O)N3CCCCC3)cc2)CC1,.,-6.5%,.,.,.,.
CC1CCCCN1C(=O)COC(=O)c1n[nH]c2ccccc12 (configuration not stated),58.0*,5.0%,57.1,2.4%,-5.2%,-13.0%
CCOC(=O)c1nn(-c2cc(C(=O)OC)cc(C(=O)OC)c2)cc1O,-2.6,6.0%,-18.4,1.1%,-10.9%,0.2%
SMILES,CHX counter,Tb PYK inh,Shiga toxin inh,SARS PLpro yeast,NS1 inh,LmPK inh
CCOC(=O)c1noc2ncnc(N3CCC(C)CC3)c12,.,-2.2%,.,.,.,.
CC(=O)N(C(C)=O)S(=O)(=O)c1ccc(N=NN2CCCCC2)cc1,-0.6,3.7%,10.1,20.9%,2.3%,-7.6%
CCOc1ccc(CN(C(=O)c2cc3ccccc3oc2=O)C2CCS(=O)(=O)C2)cc1 (configuration not stated),68.3*,3.7%,110.5*,1.6%,-2.2%,-2.3%
CN(CC(=O)Nc1ccccc1Br)C(=O)COc1ccc2ccccc2c1,.,1.4%,.,0.3%,.,.
COc1ccc(N2CCCC2)c(NC(=O)c2ccc(Br)o2)c1,-0.8,-8.8%,1.4,-3.8%,-26.5%,-12.8%
CC(=O)c1ccc(NC(=O)CCc2c(C)nn(-c3ccc(N4CCOCC4)nn3)c2C)cc1,44.3*,-23.2%,39.7*,3.7%,-14.6%,-6.6%
CC1CCc2c(sc3nc(C(C)(C)C)nc(N4CCN(C(=O)CCl)CC4)c23)C1 (configuration not stated),19.8*,-6.5%,46.2*,-7.6%,-88.6%,3.1%
COc1ccc2c(c1)CC/C(=C\C=C\c1ccccc1OC)C2=O,37.7*,-8.7%,89.5*,-0.2%,-4.8%,0.0%
Oc1c(/C=N/Nc2cccc3cccnc23)ccc2ccccc12,73.7*,2.2%,90.4*,5.0%,21.0%,-2.1%
O=C(O)Cn1c(C(F)(F)F)nc2ccccc21,-5.1,-2.7%,-6.2,.,8.4%,-8.0%
CC1(C)CC(=O)C=C(c2ccc(-c3cccc(C(N)=O)c3)cc2)C1=O,.,6.1%,.,.,.,.
N#C/C(=C\c1cccs1)C(=O)Nc1nccs1,27.2*,?,65.2*,-1.3%,-37.3%,?
Cc1nc(-c2c(-c3ccc(O)cc3O)noc2C(F)(F)F)cs1,10.9,-5.2%,28.5,-2.7%,-2.2%,0.9%
C=CCn1c(C)cc(C(=O)COC(=O)c2n[nH]c(=O)c3ccccc23)c1C,.,1.3%,.,5.9%,.,.
CC(C)N(C(=O)Cn1c(=O)oc2ccccc21)c1ccccc1,1.5,-4.0%,-6.4,0.0%,12.6%,4.8%
COCCn1c(C)cc(C(=O)COC(=O)c2ccc3c(c2)NC(=O)CS3)c1C,27.8*,-4.0%,66.3*,-1.2%,24.4%,0.3%
C=CCn1c(O)c(CN2CCOCC2)c(C)c(C#N)c1=O,29.9*,-10.7%,91.1*,3.2%,-6.3%,-1.1%
COc1ccc2cc(C(=O)Nc3ccc(S(N)(=O)=O)cc3)sc(=O)c2c1OC,-1.8,1.8%,-10.7,4.9%,7.1%,3.0%
COC(=O)c1ccccc1NC(=O)Nc1cc(C(C)(C)C)on1,40.1*,-7.9%,34.3,0.6%,2.0%,-1.8%
CSc1nc(N)n2nc(-c3ccc(Cl)cc3)cc2n1,47.0*,-0.3%,86.2*,-2.7%,-4.6%,-26.2%
CN(C)c1ccc(CNc2ncc(Br)cc2Br)cc1,33.6*,2.9%,66.0*,-13.1%,-11.7%,9.0%
Cc1ccc2nc(-c3ccc(NC(=S)NCCC(C)C)cc3)sc2c1,.,-8.2%,.,.,.,.
Cc1cccc(NC(=S)N(CCN2CCOCC2)Cc2ccccc2F)c1,15.0,0.0%,-10.5,-2.4%,.,-4.2%
O=C(CN1C(=O)NC2(CCCCCC2)C1=O)c1ccc2c(c1)OCCO2,36.0*,-7.2%,117.9*,-1.9%,-6.9%,7.1%
CC1=NN(c2ccc(Br)cc2)C(=O)/C1=C/c1ccc(-c2ccccc2C(=O)O)o1,-1.3,0.6%,.,5.4%,3.0%,6.3%
CC(Sc1nnc(NC2CCCCC2)s1)C(=O)Nc1ccc2c(c1)C(=O)c1ccccc1C2=O (configuration not stated),26.5*,-5.7%,75.6*,-3.8%,?,1.9%
Cc1cccc(/C(N)=N/OC(=O)c2cccs2)c1,71.2*,?,106.1*,-33.5%,-199.0%,12.6µM*
